The text below walks through data of PubChem BioAssay (NCATS).

Values without a mark were called inactive. Records with an inconclusive call do not appear. The list shows a part of the results. The source made the active and inactive calls. Unless noted, calls come from the whole dose curve; as a rule, active = well fitted curve in the direction sought with a large enough effect; inconclusive = small, poorly fitted or top-dose-only effect, or another doubt; inactive = no such curve, though single readings can be large; an effect the other way counts as inactive or inconclusive. Some results are limits rather than exact numbers.

For experiment [1], the target named is Rap guanine nucleotide exchange factor 3 (Homo sapiens) (UniProt O95398). Description: Confirmatory qHTS for agonist of cAMP-regulated guanine nucleotide exchange factor 3 (EPAC1) (AID 1645881).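 Note: EPAC1 catalysed release of BODIPY-GDP from Rap1B seen as fluorescence loss; 100% = effect of cAMP agonist control; nearly all actives have a fitted effect of over 75% in size.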
Experiment [2] has as its target Rap guanine nucleotide exchange factor 4 (Homo sapiens) (UniProt Q8WZA2). Description: Confirmatory qHTS for agonist of cAMP-regulated guanine nucleotide exchange factor 4 (EPAC2) (AID 1645884).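 Note: nucleotide exchange releases bodipy-GDP from Rap1 and this lowers its fluorescence; % is set by controls: 0 for no effect and ±100 for the full control effect; nearly all actives have a fitted effect of over 65% in size.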
The target is the same in experiment [3]. Description: Confirmatory qHTS for antagonist of cAMP-regulated guanine nucleotide exchange factor 4 (EPAC2) (AID 1645885). For activity change, negative = inhibition: % is set by controls: 0 for no effect and ±100 for the full control effect. Note: nearly all actives have a fitted effect of over 25% in size. Note: potency is the fitted concentration of half-maximal effect.
The target in experiment [4] is Rap guanine nucleotide exchange factor 3 (Homo sapiens) (UniProt O95398). Description: Counterscreen qHTS for antagonist of cAMP-regulated guanine nucleotide exchange factor 3 (EPAC1) (AID 1645888).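 Note: fluorescence loss as bound BODIPY-GDP is released from Rap1B; % of control where 0% means no effect.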 In short, it runs like this:
(§1)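 Rap1B–BODIPY-GDP (250 nM) with 50 uM GDP; compounds pin-transferred to 9.74 nM–152 uM final (activator) or from 7.32 nM upwards (inhibitor). Fluorescence Ex/Em 480/540 nm read at 5 and 30 min, then after adding cAMP or buffer, at room temperature.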

Experiment [5] has the same target. Description: Counterscreen qHTS for agonist of cAMP-regulated guanine nucleotide exchange factor 3 (EPAC1) (AID 1645889). Note: % of control where 0% means no effect; nearly all actives have a fitted effect of over 40% in size. In outline:
as §1

In experiment [6] the target is Tyrosyl-DNA phosphodiesterase 1 (Homo sapiens) (UniProt Q9NUW8). Description: Confirmation Assay for Inhibitors of Tyrosyl-DNA Phosphodiesterase (TDP1) (AID 489007). Note: potency is the fitted concentration of half-maximal effect; nearly all actives have a fitted effect of over 40% in size. Conditions: recombinant human TDP1 enzymatic activity, dose-response. In outline:
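Compounds are preincubated 15 min at room temperature with 1 nM recombinant human Tdp1. The reaction starts on adding 15 nM FITC-phosphotyrosine DNA substrate, runs 5 min, and is detected by AlphaScreen beads after 10 min.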

The nature of experiment [7]: AP1 Signaling Pathway (AID 357; active = well fitted curve in either direction with a large enough effect, not every such curve was filed as active; note: % is set by controls: 0 for no effect and ±100 for the full control effect). Conditions: ME-180 (cervical carcinoma) AP-1-bla reporter, EGF-induced, beta-lactamase ratio, 5 h; at 7.69 µM (top of the series) unless noted. In short, it runs like this: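 First, ME-180 AP-1-bla cells were cultured overnight at 37 °C in low-serum Opti-MEM. Next, titrated compounds with EC50 EGF were incubated 5 hours. Finally, CCF4 was added for 2.5 hours and the 460/530 nm ratio recorded.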

The nature of experiment [8]: NFAT Signaling Pathway (AID 444; active = well fitted curve in either direction with a large enough effect, not every such curve was filed as active;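 note: carbachol stimulus at about its EC50 of 1 µM final; % is set by controls: 0 for no effect and ±100 for the full control effect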). To be noted: Jurkat NFAT-bla M1, carbachol, beta-lactamase ratio, 5 h; at 7.69 µM (top of the series) unless noted. In outline:
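Jurkat cells with NFAT-driven β-lactamase reporter and co-expressed M1 receptor, stimulated with carbachol (final 1 uM, ~EC50), compound titration, 5 h at 37 °C. CCF4 loaded 1 h at RT; 460/530 nm ratio gave %activity and AC50.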

A short description of experiment [9]: Stat Signaling Pathway (AID 446; active = well fitted curve in either direction with a large enough effect, not every such curve was filed as active;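 note: ME-180 cervical cancer cells given 40 pM IL-6 alongside compound; SIE-controlled beta-lactamase reporter measured as 460/530 nm FRET emission ratio; % is set by controls: 0 for no effect and ±100 for the full control effect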). In short, it runs like this: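 Compound effects on IL-6-induced STAT reporter activity were measured in ME-180 cells. After overnight culture, cells were co-treated with 40 pM IL-6 for 5 hrs before beta-lactamase substrate loading at room temperature.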
The target in experiment [10] is Glucocorticoid receptor (Homo sapiens) (UniProt P04150). Description: GR-GFP Redistribution (AID 450;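 active = compounds whose dose series gives a full or clear partial fitted curve of increased nuclear translocation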; note: potency is the fitted concentration of half-maximal effect). Conditions: U2OS GR-GFP nuclear translocation, laser cytometry, 2 h.
Experiment [11] has as its target Lethal(3)malignant brain tumor-like protein 1 (Homo sapiens) (UniProt Q9Y468). Description: qHTS Assay for the Inhibitors of L3MBTL1: Hit Validation (AID 540279). Note: potency is the fitted concentration of half-maximal effect; nearly all actives have a fitted effect of over 70% in size. To be noted: L3MBTL1 methyl-lysine binding inhibition, biochemical qHTS. In short, it runs like this:
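L3MBTL1 (50 nM final) preformed 30 min with biotinylated H3(1-15)K9me1 peptide (75 nM), then compound 30 min at room temperature. Streptavidin donor and nickel chelate acceptor AlphaScreen beads (10 ug/mL each final) added for 30 min before read.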

Experiment [12] can be described thus: qHTS Assay for the Inhibitors of L3MBTL1: Hit Validationin AlphaScreen Counterscreen (AID 602224). Note: 0% is about no effect. In short, it runs like this: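 Bead-only proximity control lacking target protein. Final 1 nM b-His6 with 10 ug/mL streptavidin donor and 10 ug/mL nickel chelate acceptor beads; 15 min compound exposure, then 30 min dark RT, then AlphaScreen read.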

Rap guanine nucleotide exchange factor 4 (Homo sapiens), sequence (Q8WZA2 whole entry, looked up): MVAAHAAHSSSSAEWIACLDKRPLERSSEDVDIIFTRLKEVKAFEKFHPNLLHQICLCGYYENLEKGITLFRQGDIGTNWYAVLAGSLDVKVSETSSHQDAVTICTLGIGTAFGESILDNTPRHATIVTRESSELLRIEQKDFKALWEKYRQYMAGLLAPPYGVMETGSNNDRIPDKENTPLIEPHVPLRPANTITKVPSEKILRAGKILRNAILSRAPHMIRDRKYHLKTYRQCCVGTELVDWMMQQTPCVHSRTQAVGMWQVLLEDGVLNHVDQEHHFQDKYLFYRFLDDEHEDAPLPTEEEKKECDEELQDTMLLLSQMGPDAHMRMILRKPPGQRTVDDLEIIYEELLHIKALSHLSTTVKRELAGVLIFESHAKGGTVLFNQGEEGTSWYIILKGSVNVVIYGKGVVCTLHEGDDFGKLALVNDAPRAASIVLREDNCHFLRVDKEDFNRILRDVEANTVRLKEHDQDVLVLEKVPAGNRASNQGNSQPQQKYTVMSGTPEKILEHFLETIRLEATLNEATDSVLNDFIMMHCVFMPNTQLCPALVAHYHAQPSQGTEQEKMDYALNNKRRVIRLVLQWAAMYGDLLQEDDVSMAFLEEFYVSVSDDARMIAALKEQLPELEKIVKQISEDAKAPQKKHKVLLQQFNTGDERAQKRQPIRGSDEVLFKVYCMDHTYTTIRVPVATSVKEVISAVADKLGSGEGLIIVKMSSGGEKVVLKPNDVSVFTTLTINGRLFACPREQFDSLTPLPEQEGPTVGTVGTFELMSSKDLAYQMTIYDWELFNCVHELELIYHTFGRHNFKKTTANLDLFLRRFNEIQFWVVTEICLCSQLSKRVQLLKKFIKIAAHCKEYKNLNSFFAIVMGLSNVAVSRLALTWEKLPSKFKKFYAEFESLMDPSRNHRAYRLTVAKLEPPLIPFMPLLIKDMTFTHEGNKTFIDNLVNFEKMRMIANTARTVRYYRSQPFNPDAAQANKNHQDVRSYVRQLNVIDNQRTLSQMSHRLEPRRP
Rap guanine nucleotide exchange factor 3 (Homo sapiens), sequence (O95398 whole entry, looked up): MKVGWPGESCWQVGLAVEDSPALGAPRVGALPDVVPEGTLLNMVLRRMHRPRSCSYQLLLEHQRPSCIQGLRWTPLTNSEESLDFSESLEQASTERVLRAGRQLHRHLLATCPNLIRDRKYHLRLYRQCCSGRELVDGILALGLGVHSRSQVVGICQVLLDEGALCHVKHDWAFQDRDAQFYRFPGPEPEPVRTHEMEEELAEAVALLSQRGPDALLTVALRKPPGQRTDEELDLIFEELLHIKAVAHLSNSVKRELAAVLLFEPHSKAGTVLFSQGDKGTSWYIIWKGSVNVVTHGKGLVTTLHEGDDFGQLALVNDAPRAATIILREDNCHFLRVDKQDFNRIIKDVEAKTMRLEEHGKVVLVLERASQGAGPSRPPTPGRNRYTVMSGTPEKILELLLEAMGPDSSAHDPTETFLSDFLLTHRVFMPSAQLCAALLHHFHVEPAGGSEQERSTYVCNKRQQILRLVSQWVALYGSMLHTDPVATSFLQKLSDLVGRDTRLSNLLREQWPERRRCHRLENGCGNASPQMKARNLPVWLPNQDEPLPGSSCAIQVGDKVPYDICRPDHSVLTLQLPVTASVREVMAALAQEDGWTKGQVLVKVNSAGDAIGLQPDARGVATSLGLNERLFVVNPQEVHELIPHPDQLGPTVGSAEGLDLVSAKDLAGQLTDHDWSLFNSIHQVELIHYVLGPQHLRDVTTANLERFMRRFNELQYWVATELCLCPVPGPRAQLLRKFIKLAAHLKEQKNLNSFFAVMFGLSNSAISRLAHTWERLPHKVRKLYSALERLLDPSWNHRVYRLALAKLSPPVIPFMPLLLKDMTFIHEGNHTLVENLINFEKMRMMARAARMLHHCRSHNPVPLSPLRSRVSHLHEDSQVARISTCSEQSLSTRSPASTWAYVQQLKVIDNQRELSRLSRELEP
Tyrosyl-DNA phosphodiesterase 1 (Homo sapiens), sequence (Q9NUW8 whole entry, looked up): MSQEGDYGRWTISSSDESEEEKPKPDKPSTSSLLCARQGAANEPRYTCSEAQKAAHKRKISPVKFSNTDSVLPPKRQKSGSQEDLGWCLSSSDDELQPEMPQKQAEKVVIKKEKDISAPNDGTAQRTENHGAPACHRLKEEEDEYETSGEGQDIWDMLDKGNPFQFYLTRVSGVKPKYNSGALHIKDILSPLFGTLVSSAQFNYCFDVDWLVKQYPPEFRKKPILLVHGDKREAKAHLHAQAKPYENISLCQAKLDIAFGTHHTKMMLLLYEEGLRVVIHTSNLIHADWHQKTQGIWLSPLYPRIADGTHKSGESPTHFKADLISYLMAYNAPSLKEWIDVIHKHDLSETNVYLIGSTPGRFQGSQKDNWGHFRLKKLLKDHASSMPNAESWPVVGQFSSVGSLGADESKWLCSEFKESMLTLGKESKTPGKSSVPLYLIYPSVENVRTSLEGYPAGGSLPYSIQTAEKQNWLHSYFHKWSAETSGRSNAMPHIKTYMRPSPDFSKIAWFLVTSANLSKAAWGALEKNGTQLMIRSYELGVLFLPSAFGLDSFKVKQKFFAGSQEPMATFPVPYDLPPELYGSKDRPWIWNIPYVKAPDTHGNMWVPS
Glucocorticoid receptor (Homo sapiens), sequence (P04150 whole entry, looked up): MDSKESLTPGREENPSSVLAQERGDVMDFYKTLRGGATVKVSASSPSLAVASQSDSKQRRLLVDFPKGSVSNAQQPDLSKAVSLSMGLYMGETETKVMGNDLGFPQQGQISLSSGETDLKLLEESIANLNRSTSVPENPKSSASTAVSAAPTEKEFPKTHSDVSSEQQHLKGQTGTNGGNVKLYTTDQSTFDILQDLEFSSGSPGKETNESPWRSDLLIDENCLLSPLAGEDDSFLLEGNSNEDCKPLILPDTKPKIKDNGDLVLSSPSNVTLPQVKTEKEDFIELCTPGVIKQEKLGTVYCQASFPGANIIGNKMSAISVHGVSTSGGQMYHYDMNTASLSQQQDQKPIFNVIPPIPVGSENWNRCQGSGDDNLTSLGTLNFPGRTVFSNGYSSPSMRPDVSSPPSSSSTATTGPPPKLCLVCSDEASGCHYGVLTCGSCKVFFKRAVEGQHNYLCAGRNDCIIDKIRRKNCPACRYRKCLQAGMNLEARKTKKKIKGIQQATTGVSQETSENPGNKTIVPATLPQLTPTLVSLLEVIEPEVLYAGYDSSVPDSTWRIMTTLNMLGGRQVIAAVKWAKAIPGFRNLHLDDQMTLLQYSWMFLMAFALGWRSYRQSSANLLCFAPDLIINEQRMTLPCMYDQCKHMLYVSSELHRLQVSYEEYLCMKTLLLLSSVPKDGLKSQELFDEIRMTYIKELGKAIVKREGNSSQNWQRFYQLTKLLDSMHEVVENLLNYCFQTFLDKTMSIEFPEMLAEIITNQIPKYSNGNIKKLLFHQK
Lethal(3)malignant brain tumor-like protein 1 (Homo sapiens), sequence (Q9Y468 whole entry, looked up): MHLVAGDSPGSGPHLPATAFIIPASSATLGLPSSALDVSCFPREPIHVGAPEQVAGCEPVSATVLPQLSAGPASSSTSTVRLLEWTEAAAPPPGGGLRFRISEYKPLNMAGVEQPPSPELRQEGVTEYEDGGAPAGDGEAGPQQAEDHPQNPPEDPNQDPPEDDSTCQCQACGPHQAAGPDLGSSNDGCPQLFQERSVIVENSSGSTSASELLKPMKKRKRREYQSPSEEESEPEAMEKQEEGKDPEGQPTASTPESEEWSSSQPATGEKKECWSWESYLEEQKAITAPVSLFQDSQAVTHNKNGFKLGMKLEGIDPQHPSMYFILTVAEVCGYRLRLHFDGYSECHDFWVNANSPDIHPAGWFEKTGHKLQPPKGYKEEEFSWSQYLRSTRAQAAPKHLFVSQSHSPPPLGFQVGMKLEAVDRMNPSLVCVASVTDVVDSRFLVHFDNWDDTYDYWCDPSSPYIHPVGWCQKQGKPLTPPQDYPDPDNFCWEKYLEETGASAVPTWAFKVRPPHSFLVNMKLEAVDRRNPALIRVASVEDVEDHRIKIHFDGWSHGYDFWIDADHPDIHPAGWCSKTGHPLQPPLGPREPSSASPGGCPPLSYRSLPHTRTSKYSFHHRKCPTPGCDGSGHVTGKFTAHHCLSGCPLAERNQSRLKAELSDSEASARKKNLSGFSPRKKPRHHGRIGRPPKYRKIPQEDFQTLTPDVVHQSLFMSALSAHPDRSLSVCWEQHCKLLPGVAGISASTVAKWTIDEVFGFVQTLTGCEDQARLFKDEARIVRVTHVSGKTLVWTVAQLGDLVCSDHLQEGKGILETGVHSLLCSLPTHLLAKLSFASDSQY

In the case of `CC(=O)Nc1ccc(S(=O)(=O)/N=C2/NC(=O)/C(=C\c3ccco3)S2)cc1`, the Potency result in experiment [1], in experiment [2], in [4] and in experiment [5] was “inactive” in each case. Further, the Potency in [3] is 84.9 µM (active).
Turning to `NS(=O)(=O)c1ccc(CCNC(=O)Cc2ccc(S(=O)(=O)N3CCCC3)s2)cc1`, the Potency result in [1] and in experiment [3] was “inactive” each time. The activation in [2] is 2.8% [at 17.1 µM, percent relative to cAMP agonist control]; in [5], 24% [at 30.8 µM]. Further, in [4], the activity change, negative = inhibition is 7.67% [at 30.8 µM].
Turning to `NS(=O)(=O)c1ccc(N=Nc2ccc(=O)[nH]c2O)cc1`, the Potency in experiment [6] is 6.31 µM (active). In addition, the Potency entry in experiment [1] and in experiment [3] was “inactive” in each case. The activation in [2] was -0.407% [at 17.1 µM, percent relative to cAMP agonist control]; in [5], -0.888% [at 30.8 µM]. The activity change, negative = inhibition in [4] was -5.26% [at 30.8 µM].
Turning to `COc1ccc2sc(-c3ccc(N(C)C)cc3)c(C#CC(C)(C)O)c2c1`, the Potency result in experiment [1], in experiment [2], in experiment [3], in [4] and in experiment [5] was “inactive” in each case.
Turning to `O=C(NCCc1c[nH]c2ccccc12)C(=O)Nc1cc2c3c(c1)CC(=O)N3CCC2`, the Potency result in experiment [1], in [2], in [3], in experiment [4] and in experiment [5] was “inactive” each time.
Consider `COc1ccc(-c2csc(C(C)(O)c3ccccc3)n2)cc1` (configuration not stated), for which the Potency entry in [1] and in [3] was “inactive” in each case. Also, the activation in [2] is 5.7% [at 17.1 µM, percent relative to cAMP agonist control]; in [5], 23.4% [at 30.8 µM]. The activity change, negative = inhibition in [4] was 8.72% [at 30.8 µM].
Consider `Cc1ccc(C)c(N2CCN(C(=O)c3cccn4c(=O)c5ccccc5nc34)CC2)c1`, for which the Potency result in [1], in experiment [2], in experiment [3], in experiment [4] and in [5] was “inactive” in each case.
Regarding `CC(Oc1ccc(Cl)cc1Cl)C(=O)NC1=NN(c2ccccc2)C(=O)C1` (configuration not stated), the Potency result in experiment [1], in experiment [2], in experiment [3], in experiment [4] and in experiment [5] was “inactive” throughout.
`NS(=O)(=O)c1ccc(N/N=C/c2ccccc2C(=O)O)c([N+](=O)[O-])c1`: the Potency result in experiment [1], in experiment [2], in experiment [3], in [4] and in [5] was “inactive” throughout.
On to `CCc1nnc(NS(=O)(=O)c2ccc(N/C=C\C(=O)c3ccc4ccccc4c3)cc2)s1`, for which the Potency result in experiment [1] and in experiment [3] was “inactive” in each case. Also, the activation was 1.49% [at 17.1 µM, percent relative to cAMP agonist control] in experiment [2] and 3.82% [at 30.8 µM] in experiment [5]. In addition, the activity change, negative = inhibition in experiment [4] is -10.2% [at 30.8 µM].
For `CC1(NC(=O)CCc2nc3sc4c(c3c(=O)[nH]2)CCCC4)CCS(=O)(=O)C1` (configuration not stated), the Potency result in experiment [1] and in experiment [3] was “inactive” each time. Further, the activation in [2] was 0.392% [at 17.1 µM, percent relative to cAMP agonist control]; in experiment [5] it was 8.58% [at 30.8 µM]. Besides, in experiment [4], the activity change, negative = inhibition was -17% [at 30.8 µM].
Consider `Cc1cccc(C)c1-n1cccc1/C=C1\SC(=S)N(c2cccc(C(=O)O)c2)C1=O`, for which the Potency entry in [1], in experiment [2], in experiment [3], in experiment [4] and in experiment [5] was “inactive” in each case.
As to `CC(C)OC(=O)C(C#N)c1nc2ccccc2nc1N1CCCC1` (configuration not stated), the activity change, negative = inhibition is 8.73% [at 17.2 µM] in [7], -13.2% [at 17.2 µM] in [8] and -19.9% [at 30.8 µM] in experiment [4]. Moreover, the call in experiment [9] was inactive. The Potency in experiment [10] was above 20.6 µM. In addition, the Potency result in experiment [1] and in experiment [3] was “inactive” in each case. The activation in experiment [2] was 3.69% [at 17.1 µM, percent relative to cAMP agonist control]; in experiment [5], 3.58% [at 30.8 µM].
Regarding `Cc1ccc(Cn2c(C)nc3c(c2=O)c2nc4ccccc4nc2n3Cc2ccco2)cc1`, the Potency in experiment [11] is 23.8 µM (active). Also, in experiment [12], the call was inactive. Also, the Potency result in experiment [1], in experiment [2], in [3], in [4] and in experiment [5] was “inactive” throughout.
On to `COc1cc(/C=C2/C(=O)NN(c3cccc(Cl)c3)C2=O)cc(OC)c1O`, for which the Potency entry in experiment [1] and in experiment [3] was “inactive” each time. The activation in [2] was 11.7% [at 17.1 µM, percent relative to cAMP agonist control]; in experiment [5], 4.51% [at 30.8 µM]. Further, the activity change, negative = inhibition in experiment [4] is -0.0912% [at 30.8 µM].
In the case of `COc1cc(/C=C2/SC(=S)N(c3c(C)n(C)n(-c4ccccc4)c3=O)C2=O)ccc1O`, the Potency result in [1] and in [3] was “inactive” throughout. In addition, the activation in experiment [2] was 9.4% [at 17.1 µM, percent relative to cAMP agonist control]; in experiment [5] it was 11.7% [at 30.8 µM]. Moreover, in experiment [4], the activity change, negative = inhibition was -24.4% [at 30.8 µM].
For `COC(=O)c1ccc2nc(-c3ccc(OC)c(OC)c3)c(Cc3ccccc3)n2c1`, the Potency result in experiment [1], in experiment [2], in experiment [3], in experiment [4] and in experiment [5] was “inactive” throughout.
